B1: chr2:232319755:232319756:-_ENSG00000115053_ENST00000322723|hu_hu|motif|central (ssRNA)
RNA: GGGAGUUCUACAGUCCGACGAUCAAAAGUUUAUAUGAAUAUCCAGUCAAAACCAACACGGUAUUGCCCUUGAAAUGUUAACGGGACGGAUUUCCAAGGAGACCACAGGACUGUAUACUGUCUUGGAAUGUCCUCAGAAGGCUCCAACAGAGGAUUGAGCAUCA
B2: 69235085_69235205_3312_3pUTR_ENSG00000135679_ENST00000462284|human|control|control (ssRNA)
RNA: GGGAGUUCUACAGUCCGACGAUCGGCUGGAGAAUAAGUACAUUUUUACAGCCGGGUGUGGUGGCUAACGCCUGUAAUCCUACUUAGCACUUUGCGAGGCCAAGACAGGAGGAUCUCUUGAGCCCAGGAGUUCGAGACCAGCCUCAACAGAGGAUUGAGCAUCA
B3: chr11:79222206:79222207:+_ENSMUSG00000020716_ENSMUST00000071325|mus_hu|FALSE|FALSE (ssRNA)
RNA: GGGAGUUCUACAGUCCGACGAUCUUUUGUAAAUUCAUCUGGAUAAUUUUCUACCCAGUUCCAAAAUGCCUUUUCCAGGCUAUUUAUAACUGCUAACUGCGCAACCUUCUUUAGGGCUUUAAAUUUAAAUGCUGUUUCCUUCAGCAACAGAGGAUUGAGCAUCA
B4: 62954625_62958383_5419_CDS_ENSG00000116641_ENST00000251157|human|control|control (ssRNA)
RNA: GGGAGUUCUACAGUCCGACGAUCUGCUUCUUGAAGUUUACCAUGAAUUGUGGAUAGUUUCUUUGCAUCCCGAUUAGCUUCAUGAAUAGGAAUAAGUACUUUGUAAACUUCAUUAACUGCUUCAUACAUGCCAGCCAUAGAGAACAACAGAGGAUUGAGCAUCA
B5: chr9:53391639:53391640:-_ENSMUSG00000032047_ENSMUST00000034547|mus_hu|motif|central (ssRNA)
RNA: GGGAGUUCUACAGUCCGACGAUCCACUUUUUGGGGAUCAAUCUCCAACAUUUUAAUGUUUGCUAGUACAACCAGACGGAAGGCUUCAUUUACUUCCCACAUUGCAAUAUCUUCUUUUUUCAAUCCCACAUCUUUAAGAACCAUCAACAGAGGAUUGAGCAUCA
B6: chr4:76721835:76721836:+_ENSG00000138768_ENST00000264904|hu_mus|hu_hu_hu_mus_True|48_48 (ssRNA)
RNA: GGGAGUUCUACAGUCCGACGAUCGUUUGGCUGGGGUUUCUGAGACGCUCUGGAAUAUAACUCAUGUUUGCUAAUAAAUCCUAGUUUUCUAUGAAAUUUCUCUUUGCCAAUCCUCUUCUCUAUUAGUUGCUUUAGUUUCUCUUUCAACAGAGGAUUGAGCAUCA
B7: chr9:66219764:66219765:+_ENSMUSG00000038664_ENSMUST00000042824|mus_mus|motif|central (ssRNA)
RNA: GGGAGUUCUACAGUCCGACGAUCUUCAAAAUCAGGCAACUGUGGUCCUUUGAGGCAUAAAACCUGUUGAGGCAAAGGUACGGCUUCCUUAUUGCUGAUCAGUUUAGAAUACAAAACGGUAACUCCCUCUCUUGUAGCAAUAGACAACAGAGGAUUGAGCAUCA
B8: chr7:44244176:44244177:+_ENSG00000106636_ENST00000223369|hu_mus|hu_hu_hu_mus_False|38_108 (ssRNA)
RNA: GGGAGUUCUACAGUCCGACGAUCACUAUCAUUCCGGACGUAGACAUGGCAAAGAUACUCUUGUUCUUUGACAGAAGCUCUGCUGCCUUUCCCCGAGCGCUCCACAAUCAGUUGACUUGUAAAGGUCAUGAAUUCCUGCACACUCAACAGAGGAUUGAGCAUCA
B9: 109692034_109692919_6190_CDS_ENSG00000148143_ENST00000277225|human|control|control (ssRNA)
RNA: GGGAGUUCUACAGUCCGACGAUCGAGGUGAUUGCAGAUGGCUCGGAGCGUUGGGUGCACUUCCACACAGAAUUUACAUUUGUAGCCCACCACUUUCCUCUCCUUGAUCUUUGGCACCUCUUCUAAGUGACCAAAAGGCCUCUCCAACAGAGGAUUGAGCAUCA
B10: chr1:220276048:220276049:+_ENSG00000067704_ENST00000302637|hu_hu|hu_hu_hu_mus_True|38_88 (ssRNA)
RNA: GGGAGUUCUACAGUCCGACGAUCGCAAAUUGCCUGGUUGGCGGGAAUCGUCCAAGGCUGGGUGGUCCAAACUAAAACGCUAACAGGGGAUGAGGCAUCUAUAAGAGACUCCAACUUCGGAGGAGGUCUCAGGAGGGGGAAUCUCAACAGAGGAUUGAGCAUCA
B11: chr1:115282363:115282364:-_ENSG00000009307_ENST00000339438|perfect_dup|motif|central (ssRNA)
RNA: GGGAGUUCUACAGUCCGACGAUCAUCAUCUCCUACUUUUAAGUCUUGCAGGUUGCCAUUAUACUGUGAACAGUGGAAGAAAAGUCGGGCUUGACGUUCUGAACACUGAAUAAAUCCGUAAGAGGUUAACAGUUUUUCAAUAACCAACAGAGGAUUGAGCAUCA
B12: chr18:35748043:35748044:+_ENSMUSG00000037236_ENSMUST00000166793|perfect_dup|FALSE|FALSE (ssRNA)
RNA: GGGAGUUCUACAGUCCGACGAUCUGUAUAAAAGAGUGAACACAGCUUACAGUAAAACCCUGUUUUAGGUAUCACAUAGUCUAUACCAACAGGAACAUUAGGCUGAUAUGGUCCGAUUCUAUACUCAUCGGGAAUUGUAUAAUCCAACAGAGGAUUGAGCAUCA
B13: chr2:179515052:179515053:+_ENSMUSG00000000305_ENSMUST00000000314|mus_hu|mus_mus_mus_hu_False|28_58 (ssRNA)
RNA: GGGAGUUCUACAGUCCGACGAUCGCUGUCCCAUGCAGUCACCGUGAACGCCACCUGCUCGGAGGGGACCUGCAGCUCCCUAGUGGCGAAGACUGUCCCAUCUGCCCCGACUUUGAAGUCCAUGCUGUUGGUCUCAUAUUGUGUCAACAGAGGAUUGAGCAUCA
B14: chr7:135612270:135612271:-_ENSG00000105887_ENST00000393085|hu_mus|hu_hu_hu_mus_False|8_8 (ssRNA)
RNA: GGGAGUUCUACAGUCCGACGAUCGUUUUUUUCUGAGAUGUUAAAUAGUACUUCAGUGGAAAACAAAACUUAACCUUUUAUUAAUGCGUGUUGUACCAAAAGCAGACAUUUUAGCUUCAUUUAUUCACUCAAAAUAUCAUUAAGCAACAGAGGAUUGAGCAUCA
B15: chr18:56819859:56819860:+_ENSG00000166562_ENST00000588875|hu_mus|hu_hu_hu_mus_True|88_88 (ssRNA)
RNA: GGGAGUUCUACAGUCCGACGAUCAACCUUGAUUACUCUGUGAACUAUUGGAAUGUCUCUUCCUUCAACCUUAAAAACAACUAUUUCACCAGCUCUGAUGGGGUCCUCCCGGAAAUUCGUGAGGAACAGCAGAUCUCCUCUGUGCAACAGAGGAUUGAGCAUCA
B16: chr5:145543945:145543946:-_ENSG00000133706_ENST00000545646|hu_hu|hu_hu_hu_mus_True|38_58 (ssRNA)
RNA: GGGAGUUCUACAGUCCGACGAUCCUGAACGGCCAGUGGUGGGAAAUAAUCAAGCCAGUGCUCUGCUUCAGAAAACUUUACUAUCUCGUCAUCAGAGAGGCCAAGGGAUUUCAUAAUGUCCCACUGGUACUUAGAAGAUCCUGCCAACAGAGGAUUGAGCAUCA
B17: chr12:73313434:73313435:-_ENSMUSG00000021087_ENSMUST00000021497|mus_mus|motif|central (ssRNA)
RNA: GGGAGUUCUACAGUCCGACGAUCCAUAUAUCCUAAGAGUACAGGAAGAGCCUCAAAACACCUGUCUCAAAGUUUGCCUCGGAGAUUAUGGUACCAGGAAAGGGAAACAAUCAAUUUGCAGUAACGAGGAAGGAGAGAGCUGUUCAACAGAGGAUUGAGCAUCA
B18: 87970796_87970916_7552_CDS_ENSG00000188994_ENST00000369577|human|control|control (ssRNA)
RNA: GGGAGUUCUACAGUCCGACGAUCUUCUGACUGGCAGAGGUUAUCUUCCUGAAAAUCAUUACUUACAUUUGAAGAAGUAUUAGCUUGGGUCUCUACACUUGUGCUAUCUUCAUUUAUUAAUUUUGUAAUAAACAAUUCUGUUAGCAACAGAGGAUUGAGCAUCA
B19: chr15:93570553:93570554:+_ENSG00000173575_ENST00000394196|hu_hu|motif|central (ssRNA)
RNA: GGGAGUUCUACAGUCCGACGAUCUCUAAGGCCAUAGUGUAUCAUGUCAACCCUUGUUCACGUGCAGGUUUUAGGUGAUGCGGACUCCCUCUUUCUCAACCUGUUAUUUCUACCAACAAUGAAAUCUUUCAAAGCCAGACUCCACAACAGAGGAUUGAGCAUCA
B20: 135292008_135298915_3170_CDS_ENSG00000155561_ENST00000285968|human|control|control (ssRNA)
RNA: GGGAGUUCUACAGUCCGACGAUCAUAUAUGACCUGGUAACAUAGCUCAGCCAGCUGAGGAGAUUCUCGCACCGCCACUGGGCCUGUUCUCCCUUCCGUUCCUUUCUCCAAGAUGUUUAGAAUGGCGUGAAGGCAUGUCCGAGGCAACAGAGGAUUGAGCAUCA
B21: chr1:66463027:66463028:+_ENSMUSG00000015222_ENSMUST00000114013|mus_hu|motif|central (ssRNA)
RNA: GGGAGUUCUACAGUCCGACGAUCUUUUCUUUCAGGAGUGGAAAUUCUGCCUCUCCCGGUUUUAAAAGGCUUUUCUUUUCGGUGUUUCUCAAGAGAUGAUCUCCGAGCUUCCUUUUCAGCUUUCUCCUCUUUAGGAAUAGUUUCCAACAGAGGAUUGAGCAUCA
B22: 18138343_18138463_2469_3pUTR_ENSMUSG00000026740_ENSMUST00000166495|mouse|control|control (ssRNA)
RNA: GGGAGUUCUACAGUCCGACGAUCUUAGAUCCAUGUAUUCAUGUGCAUGUGUCUAUGUGGGCUCGGAUGUGUGUGCUGUACCACAAUAUGAAUGCAGAGGUCAGAGGACAGCUCCUGUGAACAUGUGCUUGCUGGAGAGUGAGUCAACAGAGGAUUGAGCAUCA

Over roughly 24,000 sequences, “enrichment r” has its median near 0.99; the highest 2% begin near 3.7. A selection follows.

The test deals with T1, UNK ZnF1-3 (human, UniProt Q9C0B0 31-174).
T1 sequence: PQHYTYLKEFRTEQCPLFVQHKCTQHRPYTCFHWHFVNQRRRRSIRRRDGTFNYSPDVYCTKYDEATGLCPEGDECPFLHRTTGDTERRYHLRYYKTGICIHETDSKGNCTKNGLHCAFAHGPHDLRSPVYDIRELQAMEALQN
Kind of test: nsRBNS (natural sequence RNA bind-n-seq); RBNS binding buffer (assumed for nsRBNS): 25 mM Tris pH 7.5, 150 mM KCl, 3 mM MgCl2, 0.01% Triton X-100, 500 ug/ml BSA, 20 U/ml SUPERase-In, 4 C; UNK is unkempt and MSI1 is Musashi-1; names of the RNAs are library labels; protein concentration not given here; high values mean tight binding.
With B1, the binding signal amounted to 0.847 enrichment R.
Regarding B2, the binding signal came to 1.12 enrichment R.
B3: the binding signal was 0.853 enrichment R.
As for B4, the binding signal worked out at 1.01 enrichment R.
For the molecule B5, the binding signal is 1.03 enrichment R.
Molecule B6 displayed a binding signal of 0.57 enrichment R.
For the molecule B7, the binding signal was found to be 0.879 enrichment R.
Regarding B8, the binding signal was 0.779 enrichment R.
To B9 belongs 0.805 enrichment R.
For the molecule B10, the binding signal was 1.67 enrichment R.
B11 gave a binding signal of 1.55 enrichment R.
B12 displayed a binding signal of 0.418 enrichment R.
To B13 belongs 0.737 enrichment R; to B14, 0.523 enrichment R.
Consider B15, for which the binding signal amounted to 0.697 enrichment R.
In turn, B16 yielded a binding signal of 1.07 enrichment R.
B17 yielded a binding signal of 2.3 enrichment R.
B18 registered a binding signal of 0.862 enrichment R.
To B19 belongs 0.941 enrichment R; to B20, 1.11 enrichment R.
The molecule B21 gave a binding signal of 0.426 enrichment R.
To B22 belongs 1.27 enrichment R.

Source of the values: paper PMC12136788.
